Laboratory results from PubChem BioAssay (EPA / NIEHS).
Active and inactive are the calls of the source. How the source made its calls: active means hit-call score of the fitted dose curve at least 0.9, where 1 is the maximum; inactive means score below 0.9.

assay: ATG_M_32_CIS: Attagene CIS-FACTORIAL HepG2 Assay for M32 Transcription Factor (Internal Marker) (AID 2282949); settings: HepG2 Attagene cis-factorial M32 reporter, mRNA; actives raise or lower the signal;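 further: background control marker of the multiplexed CIS panel rather than a real target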
Experimental: ATG_CIS is a cell-based, multiplexed-readout assay that uses HepG2, a human liver cell line, with measurements taken at 24 hours after chemical dosing in a 24-well plate.ATG_M_32_CIS is one of 52 assay component(s) measured or calculated from the ATG_CIS assay. It is designed to make measurements of mRNA induction, a form of inducible reporter, as detected with fluorescence intensity signals by Reverse transcription polymerase chain reaction (RT-PCR) and Capillary electrophoresis technology.Data from the assay component ATG_M_32_CIS was analyzed into 1 assay endpoint. This assay endpoint, ATG_M_32_CIS, was analyzed with bidirectional fitting relative to DMSO as the negative control and baseline of activity. Using a type of inducible reporter, measures of mRNA for gain or loss-of-signal activity can be used to understand the background control at the transcription factor-level as they relate to the gene . Furthermore, this assay endpoint can be referred to as a secondary readout, because this assay has produced multiple assay endpoints where this one serves a background control function. To generalize the intended target to other relatable targets, this assay endpoint is annotated to the background measurement intended target family, where the subfamily is internal marker.
Human liver HepG2 cells are transiently transfected with multiple reporter transcription units (MRTUs) in 6-well plates using FuGene 6 reagent (Roche; 3 ml FuGene/1 mg DNA). The MRTU constructs are regulated by a cis-regulating element (promoter). […] A major difference between the CIS and TRANS system is that in CIS activities of endogenous TFs are measured, whereas the TRANS assay evaluates changes in activities of exogenous, chimeric NR-Gal4 proteins. […] At the end of 24 hour incubation, total RNA was isolated using TriZol reagent (Invitrogen). The isolated RNA is then reverse-transcribed using oligo(dT) primer and Mo-MLV reverse transcriptase (Invitrogen) with DNAse I (Ambion) treatment for 30 min. The one-tenth of the produced cDNA was amplified by PCR using Taq DNA polymerase (Invitrogen) and two reporter sequence-specific primers. The PCR products were fluorescently labeled by primer extension with 6-arboxyfluorescein (6-FAM) 5'-labeled reporter sequence-specific primer (2 min at 95 C, 20 s at 68 C and 10 min at 72 C) and these products were digested with 5U of HpaI (New England Biolabs) for 2h at 37 C. The fragments were purified using Qiaquick PCR columns (Qiagen), analyzed on an ABI 3130xL genetic analyzer (Applied Biosystems) with peak positions identified by using a set of X-rhodamine (ROX)-labeled MapMarker1000 molecular weight standards (BioVentures). The raw capillary electrophoresis data was processed using Attagraph software (Attagene).

outcome, inactive:
O=C(O)c1cc(C(=O)O)cc([N+](=O)[O-])c1
c1ccc(CN(Cc2ccccc2)Cc2ccccc2)cc1
CN(C)c1ccncc1
OC[C@H]1O[C@@H]2O[C@H]3[C@H](O)[C@@H](O)[C@@H](O[C@H]4[C@H](O)[C@@H](O)[C@@H](O[C@H]5[C@H](O)[C@@H](O)[C@@H](O[C@H]6[C@H](O)[C@@H](O)[C@@H](O[C@H]7[C@H](O)[C@@H](O)[C@@H](O[C@H]8[C@H](O)[C@@H](O)[C@@H](O[C@H]9[C@H](O)[C@@H](O)[C@@H](O[C@H]1[C@H](O)[C@H]2O)O[C@@H]9CO)O[C@@H]8CO)O[C@@H]7CO)O[C@@H]6CO)O[C@@H]5CO)O[C@@H]4CO)O[C@@H]3CO
COC(=O)Nc1ccc(Cl)c(Cl)c1
CC1(C)C2=CCCC(C)(C)[C@]23CC[C@H]1C3
C=CCN(CC=C)CC=C
Cc1c(C2(c3cc(Br)c(O)c(Br)c3C)OS(=O)(=O)c3ccccc32)cc(Br)c(O)c1Br
CCCOCCO
CC(=O)CC(=O)Nc1ccc(C)cc1C
CN(c1nccc(=O)[nH]1)C1CCN(c2nc3ccccc3n2Cc2ccc(F)cc2)CC1
OCC(O)c1ccccc1 (stereo not given)
C[C@H](CCC(=O)NCC(=O)O)[C@H]1CC[C@H]2[C@@H]3[C@H](O)C[C@@H]4C[C@H](O)CC[C@]4(C)[C@H]3C[C@H](O)[C@]12C
C1=CC2C3C=CC(C3)C2C1 (stereo not given)
CCO/C=C1\N=C(c2ccccc2)OC1=O
Cc1ncc([N+](=O)[O-])n1CCO
Nc1c(Cl)cc(Cl)cc1[N+](=O)[O-]
CCCCCCCCSCCO
CCCCCCCCCCCCCCCC(=O)OC/C=C(C)/C=C/C=C(C)/C=C/C1=C(C)CCCC1(C)C
CCCCCC(=O)CC
CC/C=C\CC/C=C/CO
C=C(C)C(=O)OCCOCCOCCOC(=O)C(=C)C
CC(C)(C)CC(C)(C)c1ccc(OCCOCC[N+](C)(C)Cc2ccccc2)cc1
Cc1cc(=O)oc2cc(N(C)C)ccc12
COS(=O)(=O)O
C=C1CC[C@H](O)C/C1=C/C=C1\CCC[C@]2(C)[C@@H]([C@H](C)/C=C/[C@H](C)C(C)C)CC[C@@H]12
COc1ccc(OC)c(N=Nc2c(O)ccc3ccccc23)c1
CS(=O)(=O)OCCCCOS(C)(=O)=O
c1ccc(CCc2ccccc2)cc1
C[N+](C)(C)CCCCCC[N+](C)(C)C
BrCc1cccc(Oc2ccccc2)c1
COc1ccc(CCN2CCC(Nc3nc4ccccc4n3Cc3ccc(F)cc3)CC2)cc1
CC1CC(O)CC(C)(C)C1 (stereo not given)
CN(C)c1cccc(O)c1
CCC(=O)O[C@@H]1C[C@H]2CC[C@]1(C)C2(C)C
CC1(C)O[C@@H]2[C@@H](CO[C@@]3(COS(N)(=O)=O)OC(C)(C)O[C@@H]23)O1
CCCCC1CCC(O)CC1 (stereo not given)
O=C(c1ccccc1)C(O)c1ccccc1 (stereo not given)
CCCCCCCC(=O)OCC(O)CO (stereo not given)
c1ccc2[nH]cnc2c1
